Most compounds without a hit are left out; they make up all but 7.9% or so of the library.
KB-V1 cytotox – qHTS assay for MDR1-selective chemotherapeutics: Primary screen using the drug-selected MDR subline cells KB-V1; KB-V1 MDR cells viability, CellTiter-Glo, 72 h; Potency, µM (highest dose often 46.1 µM), most hits filed as cytotoxic; 400,000 tested, 3.4% active; AID 1347076, 2019; note: nearly all actives have a fitted effect of over 60% in size
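Readout: CellTiter-Glo luminescence, 10 min after addition. Cells: KB-V1 MDR subline, 72 h at 37 degrees C with compound. Analysis: corrected, normalized data fitted to concentration-effect curves.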
SW480 rerep – A quantitative high throughput screen for small molecules that induce DNA re-replication in SW480 colon adenocarcinoma cells | SW480 DNA re-replication, Hoechst DNA content imaging, 48 h | Potency, µM (doses to about 46.1 µM), actives largely listed as activators | 340,000 tested, 1.8% active | AID 624297, 2012; note: nearly all actives have a fitted effect of over 55% in size
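Image-based read-out: total Hoechst fluorescence of nuclei (405 nm excitation, 500-530 nm emission), with hits raising the fraction of high-intensity nuclei. SW480 colon cells incubated 48 hr with compounds at 37 C.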
HT1080 IDH1KD tx – qHTS for induction of synthetic lethality in tumor cells producing 2HG: qHTS for the HT-1080-IDH1KD cell line | Potency, µM (top dose mostly 46.1 µM), usual class: cytotoxic | HT-1080 IDH1 knockdown viability, ATP luminescence, 48 h | 360,000 tested, 2% active | AID 686971, 2013
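HT-1080-IDH1KD cells (IDH1 knocked down), 750/well in RPMI with 5% FBS, treated with compound 48 h at 37 degrees C. Viability by CellTiter-Glo luminescence, normalised to DMSO and no-cell wells; concentration-response curves classed.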
KB-3-1 tox – qHTS assay for MDR1-selective chemotherapeutics: Primary screen using the parental adenocarcinoma cell KB-3-1. KB-3-1 viability, CellTiter-Glo ATP luminescence, 72 h. Potency, µM (titrated, usually from 46.1 µM), most hits filed as cytotoxic. 400,000 tested, 1.4% active. AID 1347075, 2019; note: nearly all actives have a fitted effect of over 60% in size
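Screening of KB-3-1 cells (DMEM, 10% FBS, phenol-red free) ran from lowest to highest compound concentration; after 72 h at 37 °C viability was read luminescently and curves fitted.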
HT1080NT lethal – qHTS for induction of synthetic lethality in tumor cells producing 2HG: qHTS for the HT-1080-NT fibrosarcoma cell line | HT-1080-NT fibrosarcoma viability, CellTiter-Glo ATP luminescence, 48 h | Potency, µM (series often up to 46.1 µM), most hits filed as cytotoxic | 360,000 tested, 1.6% active;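 note: NT is the 2HG producing partner of a matched IDH1 knockdown line; nearly all actives have a fitted effect of over 55% in size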
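Fibrosarcoma NT cells, 750 per well in 5% FBS RPMI, were exposed to compound for 48 hours. Viability: CellTiter-Glo luminescence.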
MCF10A rereplic – A quantitative high throughput screen for small molecules that induce DNA re-replication in MCF 10a normal breast cells; MCF 10A DNA re-replication, Hoechst nuclear intensity, 48 h; Potency, µM (doses to about 46.1 µM), hits mostly activators; 350,000 tested, 2.9% active; AID 624296, 2012; note: nearly all actives have a fitted effect of over 50% in size
Large screens that a line does not name were inactive. Calls come from the whole dose curve; as a rule, active = well fitted curve in the direction sought with a large enough effect; inconclusive = small, poorly fitted or top-dose-only effect, or another doubt; inactive = no such curve, though single readings can be large; an effect the other way counts as inactive or inconclusive.

COc1ccc(C(=O)C2CCN(CC(=O)Nc3cc(C)cc(C)c3)CC2)cc1	KB-V1 cytotox inconclusive, MCF10A rereplic inconclusive
CCN(C(=O)COC(=O)c1cc(-c2cccc3ccccc23)nc2ccccc12)C1CCS(=O)(=O)C1 (stereo unspecified)	KB-V1 cytotox 18.4µM
CN1CCN(S(=O)(=O)c2cccc(C(=O)N(C)CC(=O)Nc3ccc(F)c(F)c3F)c2)CC1	MCF10A rereplic inconclusive
CCCCn1nc(NC(=O)CC(C)C)c2cc3cc(OC)ccc3nc21	SW480 rerep 12µM, MCF10A rereplic 15µM
Cc1ccccc1OCCCCn1nnc2sc3c(c2c1=O)CCC(C)C3 (stereo unspecified)	none (no result: SW480 rerep, HT1080 IDH1KD tx, HT1080NT lethal, MCF10A rereplic)
CCOc1ccccc1NC(=S)NC(=O)CCCOc1ccc(Cl)cc1Cl	HT1080 IDH1KD tx inconclusive, HT1080NT lethal 11µM
CC(=O)N(C(C)=O)c1c(C#N)c(C)n(-c2ccccc2)c1C(=O)c1ccccc1	KB-V1 cytotox inconclusive, SW480 rerep inconclusive, MCF10A rereplic 6.5µM
CCCCCCCCCCCCCCCC[N+](C)(C)CC	SW480 rerep inconclusive, HT1080 IDH1KD tx 16µM, KB-3-1 tox inconclusive, HT1080NT lethal 16µM, MCF10A rereplic inconclusive
COc1ccc2nc3c(cc2c1)c(NC(=O)CC(C)C)nn3CC(C)C	SW480 rerep 8.2µM, MCF10A rereplic 7.3µM
COC(=O)c1sc(NC(=O)c2cc(-c3ccccc3)nc3ccccc23)c(C#N)c1C	KB-V1 cytotox 1.6µM, HT1080 IDH1KD tx inconclusive, KB-3-1 tox 1.5µM, HT1080NT lethal inconclusive, MCF10A rereplic inconclusive
Cc1ccnc2c(O)cccc12	none (no result: SW480 rerep, HT1080 IDH1KD tx, HT1080NT lethal, MCF10A rereplic)
COc1ccc(/C=N/n2c(SC)nnc2-c2ccccc2)cc1C	KB-V1 cytotox 18µM, SW480 rerep 7.3µM, HT1080 IDH1KD tx inconclusive, KB-3-1 tox inconclusive, HT1080NT lethal inconclusive, MCF10A rereplic 18µM
Cc1cccc(C)c1NC(=O)CSc1nnc(Cn2nnc(-c3ccccc3)n2)n1-c1ccccc1	KB-V1 cytotox 8.2µM
O=C(CCC(=O)Nc1ccc(F)cc1)N/N=C/c1cc([N+](=O)[O-])ccc1O	SW480 rerep inconclusive
FC1(F)Oc2ccc(-c3ccc4ncnc(NCc5cccs5)c4c3)cc2O1	KB-3-1 tox inconclusive (no result: SW480 rerep, HT1080 IDH1KD tx, HT1080NT lethal, MCF10A rereplic)
Cc1ccc(-n2cc(CNCCCn3cccn3)c(-c3cccc(C)c3)n2)cc1	KB-V1 cytotox inconclusive, HT1080 IDH1KD tx inconclusive, KB-3-1 tox inconclusive, HT1080NT lethal inconclusive, MCF10A rereplic inconclusive
O=C(COc1ccccc1Cl)Nc1ccc(N2CCCC2)cc1	SW480 rerep 16µM, MCF10A rereplic inconclusive
CC(C)c1cccc(-c2ccc3c(c2)S(=O)(=O)c2cccc(C(=O)NCc4ccccc4Cl)c2C3=O)c1	KB-3-1 tox 6.51µM, MCF10A rereplic inconclusive
COc1cccc(-c2ccc(NC(=O)C3CCCN(CCCn4nc(C)cc4C)C3)cc2)c1 (stereo unspecified)	SW480 rerep 21µM, HT1080 IDH1KD tx inconclusive, KB-3-1 tox inconclusive, HT1080NT lethal inconclusive, MCF10A rereplic inconclusive
COc1ccc(CNC(=O)CCNS(=O)(=O)c2ccc(NC(C)=O)cc2)cc1OC	MCF10A rereplic inconclusive
COc1ccc(OCC(=O)Nc2ccc(N3CCN(C(=O)c4ccco4)CC3)cc2)cc1	MCF10A rereplic inconclusive
CCN1CCN(Cc2coc3ccc(C)cc3c2=O)CC1	MCF10A rereplic inconclusive
COc1ccc(C(C)=O)cc1COC(=O)Cc1n[nH]c(=O)c2ccccc12	KB-V1 cytotox 13µM
CCOC(=O)[C@]12CCC=C1N(Cc1ccccc1)C(=O)[C@H](CC(=O)NCc1ccccc1)C2	none (no result: SW480 rerep, MCF10A rereplic)
C[C@H](NS(=O)(=O)c1ccc(Cl)cc1)C(=O)OCC(=O)Nc1cc(S(=O)(=O)N2CCOCC2)ccc1Cl	none

Assay outcomes from PubChem.
